Values joined by “and” are separate entries in the source; they are usually repeats but may differ in a detail not shown here. Equal entries are not always repeated. Records with an inconclusive call do not appear. Some structures have more than one record in an assay (separate samples or runs), and their calls can disagree. Active and inactive are the calls of the source. Unless noted, calls come from the whole dose curve; as a rule, active = well fitted curve in the direction sought with a large enough effect in the repeat runs; inconclusive = weak or mixed curves; inactive = no such curve, though single readings can be large; an effect the other way counts as inactive or inconclusive.

The nature of assay [1]: qHTS assay to identify small molecule agonists of the sonic hedgehog signaling (Shh) pathway (AID 1259368; calls by dose curve;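 note: NIH/3T3-derived 3T3Gli1-Luc cells carrying a stable Gli1-driven firefly luciferase reporter; series mostly up to about 92 µM; nearly all actives have a fitted effect of over 15% in size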). Put shortly: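 Mouse fibroblast (NIH/3T3) reporter cells with stably integrated Gli1-Luc were treated 24 hr with compound; firefly luciferase luminescence served as the read-out.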
For orientation: Quantitative high-throughput screening tests each substance at several concentrations.

Assay [2] in a line: qHTS assay to identify small molecule antagonists of the sonic hedgehog signaling (Shh) pathway (AID 1259369; calls by dose curve; note: nearly all actives have a fitted effect of over 45% in size; note: potency is the fitted concentration of half-maximal effect). The method, boiled down: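 Conditioned medium drives Shh signalling in 3T3Gli1-Luc cells; compounds in DMSO co-applied, 24hr at 37 C, then luciferase luminescence.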
Assay [3] can be described thus: qHTS assay to identify small molecule agonists of the androgen receptor (AR) signaling pathway in the presence of an antagonist - cell viability counter screen (AID 1259379). Note: nearly all actives have a fitted effect of over 25% in size. Note: potency is the fitted concentration of half-maximal effect. Put shortly:
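A CellTiter-Fluor read-out measured viability of MDA-kb2 reporter cells (MMTV promoter with AR and GR response elements). Treatment: nilutamide 3.0uM final with compounds at 15 concentrations, 16 hr, 37C, 0% CO2.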

The nature of assay [4]: qHTS assay to identify small molecule agonists of the estrogen receptor beta (ER-beta) signaling pathway - cell viability counter screen (AID 1259380). Note: nearly all actives have a fitted effect of over 30% in size. Note: potency is the fitted concentration of half-maximal effect. Put shortly: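 Cells used were ER-beta-UAS-bla HEK293T in medium with 2% charcoal-stripped FBS. They were treated for 16 hr at 37C. Viability came from CellTiter-Glo luminescence.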
Assay [5] concerns the target Androgen receptor (Homo sapiens) (UniProt P10275). Kind of assay: qHTS assay to identify small molecule agonists of the androgen receptor (AR) signaling pathway in the presence of an antagonist (AID 1259381; calls by dose curve; note: nearly all actives have a fitted effect of over 15% in size; note: potency is the fitted concentration of half-maximal effect). The method, boiled down:
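Using human MDA-kb2 cells with an MMTV promoter–luciferase construct (AR and GR response elements), agonist activity is scored under 3.0uM nilutamide (final) co-treatment; 16hr incubation, 37C, luminescence readout via ONE-Glo.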

A short description of assay [6]: qHTS assay to identify small molecule agonists or antagonists of the thyroid stimulating hormone receptor (TSHR) signaling pathway - wild type cell line counter screen (AID 1259384; calls by dose curve). Put shortly: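 Wild-type HEK293 cells were plated 18 h at 37 C/5% CO2, pin-dosed with compound plus Ro20-1724 medium, held 30 min at room temperature, then given cAMP-d2 and anti-cAMP-cryptate; fluorescence was read after 1 h. Fifteen concentrations, triplicate.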

For assay [7], the target named is Thyrotropin receptor (Homo sapiens) (UniProt P16473). The assay can be described thus: qHTS assay to identify small molecule antagonists of the thyroid stimulating hormone receptor (TSHR) signaling pathway (AID 1259385; calls by dose curve; note: nearly all actives have a fitted effect of over 20% in size; note: potency is the fitted concentration of half-maximal effect). The method, boiled down:
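TSHR-HEK293 cells were plated and held 18 h at 37C/5% CO2, then given compound plus Ro20-1724 and stimulated with TSH at 1.5 ng/mL final. After 30 min at room temperature, cAMP was detected with cAMP-d2/anti-cAMP-cryptate (1 h) by fluorescence.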

The nature of assay [8]: qHTS assay to identify small molecule agonists of the estrogen receptor alpha (ER-alpha) signaling pathway in the presence of an antagonist - cell viability counter screen (AID 1259386).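 Note: cells exposed to compounds for 22 h at 37 °C before the viability read; nearly all actives have a fitted effect of over 30% in size.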 Note: potency is the fitted concentration of half-maximal effect. Put shortly: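 ICI-182,780 at 10.0nM final accompanies the compound titration (15 concentrations, 22hr, 37C) on VM7Luc4E2 cells. The CellTiter-Fluor fluorescence readout runs in the same wells as the luciferase assay.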

Assay [9] has as its target Progesterone receptor (Homo sapiens) (UniProt P06401). The assay can be described thus: qHTS assay to identify small molecule agonists of the progesterone receptor (PR) signaling pathway (AID 1346784; calls by dose curve; note: nearly all actives have a fitted effect of over 30% in size). The method, boiled down:
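Reporter assay, GripTite PR-UAS-bla HEK 293T cells: 16 hr exposure to DMSO-dissolved compounds at 37C, 5% CO2, in steroid-depleted (2% charcoal-stripped FBS) medium; beta-lactamase measured by FRET fluorescence.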

For assay [10] the target is unchanged. The assay can be described thus: qHTS assay to identify small molecule antagonists of the progesterone receptor (PR) signaling pathway (AID 1346795; active = well fitted inhibition curve with a large enough effect in the signal ratio in the repeat runs, not every such curve was filed as active; the % refers to the signal ratio). The method, boiled down:
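Stimulus R5020 at 1 nM final; cells HEK293T PR-UAS-bla; medium with 2% charcoal-stripped FBS; compound exposure 16 hr at 37C, 5% CO2; detection by FRET beta-lactamase substrate, 2 hr, room temperature.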

Assay [11] can be described thus: qHTS assay to identify small molecule antagonists of the progesterone receptor (PR) signaling pathway - cell viability counter screen (AID 1346798). Note: nearly all actives have a fitted effect of over 50% in size. Note: potency is the fitted concentration of half-maximal effect. Put shortly:
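In the same plates used for the beta-lactamase readout, cell viability of compound- and R5020-treated PR-UAS-bla HEK293T cells (16 hr, 37C) was assessed by CellTiter-Glo luminescence.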

Assay [12] in a line: qHTS assay to identify small molecule agonists of the progesterone receptor (PR) signaling pathway - cell viability counter screen (AID 1346799; calls by dose curve; note: nearly all actives have a fitted effect of over 45% in size). The method, boiled down:
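Multiplexed viability read: CellTiter-Glo luminescence, 30 min RT, following LiveBLAzer FRET measurement on PR-UAS-bla HEK293T cells exposed to compounds 16 hr.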

Assay [13] can be described thus: qHTS assay to identify small molecule antagonists of the TGF-beta/Smad signaling pathway - cell viability counter screen (AID 1346824). Note: nearly all actives have a fitted effect of over 50% in size. Put shortly:
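SBE-bla HEK 293T cells were plated overnight at 37 C, then given compounds in DMSO plus TGF-beta1 (added as 0.25 ng/mL solution) for 5 hr. After the bla read, CellTiter-Glo was added to the same wells and luminescence read after 30 min at room temperature.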

Assay [14] can be described thus: qHTS assay to identify small molecule agonists of the TGF-beta/Smad signaling pathway - cell viability counter screen (AID 1346829). Note: top concentration of the series differs between compounds; nearly all actives have a fitted effect of over 45% in size. The method, boiled down: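 Here the cytotoxicity of library compounds is measured in SBE-bla HEK 293T cells treated for 5 hr, using CellTiter-Glo added to wells already read for the beta-lactamase reporter.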
Assay [15] in a line: qHTS assay to identify small molecule agonists of the TGF-beta/Smad signaling pathway (AID 1346859; active = well fitted activation curve with a large enough effect in the signal ratio in the repeat runs, not every such curve was filed as active; the % refers to the signal ratio; note: series mostly up to about 77 µM). The method, boiled down: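 Screening used HEK 293T SBE-bla cells at 4,000/well. Test agents: 5 hr, 37 C. Detection: FRET substrate, 2 hr RT, then excitation 405 nm with emissions at 460 and 530 nm.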
Assay [16] addresses Thyrotropin-releasing hormone receptor (Homo sapiens) (UniProt P34981). The assay can be described thus: qHTS assay to identify small molecule antagonists of the thyrotropin-releasing hormone receptor (TRHR) signaling pathway (AID 1346877; active = well fitted inhibition curve with a large enough effect in the repeat runs, not every such curve was filed as active; note: series mostly up to about 51 µM). The method, boiled down:
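Screening used HEK293 cells engineered with TRHR, with a brief 5 min room-temperature compound exposure preceding addition of TRH to 1 nM. The read-out was kinetic calcium-dye fluorescence, concentration-response from 15 doses in triplicate.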

Assay [17] in a line: qHTS assay to identify small molecule antagonists of the estrogen receptor beta (ER-beta) signaling pathway - cell viability counter screen (AID 1259382). Note: series mostly up to about 92 µM; nearly all actives have a fitted effect of over 55% in size. The method, boiled down:
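Agonist-stimulated (1nM E2) ER-beta-UAS-bla HEK293T cells are incubated with library compounds for 16 hr at 37C. Cell viability is then assessed in the reporter-assay wells by adding CellTiter-Glo and reading luminescence after 30 min.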

In assay [18] the target is Estrogen receptor (Homo sapiens) (UniProt P03372). The assay can be described thus: qHTS assay to identify small molecule agonists of the estrogen receptor alpha (ER-alpha) signaling pathway in the presence of an antagonist (AID 1259383; calls by dose curve; note: nearly all actives have a fitted effect of over 15% in size; note: potency is the fitted concentration of half-maximal effect; for activation: top concentration of the series differs between compounds). The method, boiled down: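 Using VM7Luc4E2 cells seeded 24hr before treatment, antagonist ICI-182,780 (10.0nM final) was added, followed by compounds at 15 concentrations. Plates incubated 22hr; ONE-Glo luminescence quantified reporter activity.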
Sequence of Estrogen receptor (Homo sapiens) (P03372 whole entry, looked up): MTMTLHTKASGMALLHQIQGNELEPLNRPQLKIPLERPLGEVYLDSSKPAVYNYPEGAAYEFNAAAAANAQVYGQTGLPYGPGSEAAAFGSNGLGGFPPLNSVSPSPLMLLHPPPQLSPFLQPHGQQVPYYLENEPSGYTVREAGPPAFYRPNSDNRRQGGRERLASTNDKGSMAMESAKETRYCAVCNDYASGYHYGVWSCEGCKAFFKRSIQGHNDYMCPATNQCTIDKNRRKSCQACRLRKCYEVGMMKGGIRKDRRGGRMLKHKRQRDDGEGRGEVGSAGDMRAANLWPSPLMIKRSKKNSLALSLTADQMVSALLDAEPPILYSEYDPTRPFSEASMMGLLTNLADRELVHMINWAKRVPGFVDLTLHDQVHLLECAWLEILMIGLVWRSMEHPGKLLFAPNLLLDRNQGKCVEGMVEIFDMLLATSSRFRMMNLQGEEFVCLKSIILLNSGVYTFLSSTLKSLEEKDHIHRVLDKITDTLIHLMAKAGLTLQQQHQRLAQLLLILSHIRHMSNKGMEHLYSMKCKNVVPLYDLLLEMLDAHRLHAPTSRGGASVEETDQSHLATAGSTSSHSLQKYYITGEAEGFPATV

Assay [19] addresses Estrogen receptor beta (Homo sapiens) (UniProt Q92731). Kind of assay: qHTS assay to identify small molecule agonists of the estrogen receptor beta (ER-beta) signaling pathway (AID 1259377; active = well fitted activation curve with a large enough effect in the signal ratio in the repeat runs, not every such curve was filed as active; the % refers to the signal ratio; note: potency is the fitted concentration of half-maximal effect). The method, boiled down: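 Reporter cells (HEK293T, ER-beta-UAS-bla) receive compounds or DMSO after a 6 hr pre-incubation. They then incubate 16 hr at 37C/5% CO2, and fluorescence from LiveBLAzer B/G substrate is measured after 2 hours at room temperature.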

Sequence of Estrogen receptor beta (Homo sapiens) (Q92731 whole entry, looked up): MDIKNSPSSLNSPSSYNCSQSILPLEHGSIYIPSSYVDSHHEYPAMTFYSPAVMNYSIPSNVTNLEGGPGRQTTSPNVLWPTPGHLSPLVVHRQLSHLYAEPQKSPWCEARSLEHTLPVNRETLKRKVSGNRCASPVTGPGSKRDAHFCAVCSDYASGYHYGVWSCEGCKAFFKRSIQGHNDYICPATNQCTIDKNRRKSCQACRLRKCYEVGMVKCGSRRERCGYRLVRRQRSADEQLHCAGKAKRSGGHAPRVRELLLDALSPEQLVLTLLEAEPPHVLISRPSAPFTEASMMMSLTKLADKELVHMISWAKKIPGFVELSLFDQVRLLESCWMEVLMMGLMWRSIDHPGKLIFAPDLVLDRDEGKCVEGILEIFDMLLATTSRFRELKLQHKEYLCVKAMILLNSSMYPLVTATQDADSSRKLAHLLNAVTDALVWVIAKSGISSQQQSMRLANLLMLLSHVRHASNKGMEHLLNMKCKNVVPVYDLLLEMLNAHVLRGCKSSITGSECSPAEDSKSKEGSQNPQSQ
Sequence of Progesterone receptor (Homo sapiens) (P06401 whole entry, looked up): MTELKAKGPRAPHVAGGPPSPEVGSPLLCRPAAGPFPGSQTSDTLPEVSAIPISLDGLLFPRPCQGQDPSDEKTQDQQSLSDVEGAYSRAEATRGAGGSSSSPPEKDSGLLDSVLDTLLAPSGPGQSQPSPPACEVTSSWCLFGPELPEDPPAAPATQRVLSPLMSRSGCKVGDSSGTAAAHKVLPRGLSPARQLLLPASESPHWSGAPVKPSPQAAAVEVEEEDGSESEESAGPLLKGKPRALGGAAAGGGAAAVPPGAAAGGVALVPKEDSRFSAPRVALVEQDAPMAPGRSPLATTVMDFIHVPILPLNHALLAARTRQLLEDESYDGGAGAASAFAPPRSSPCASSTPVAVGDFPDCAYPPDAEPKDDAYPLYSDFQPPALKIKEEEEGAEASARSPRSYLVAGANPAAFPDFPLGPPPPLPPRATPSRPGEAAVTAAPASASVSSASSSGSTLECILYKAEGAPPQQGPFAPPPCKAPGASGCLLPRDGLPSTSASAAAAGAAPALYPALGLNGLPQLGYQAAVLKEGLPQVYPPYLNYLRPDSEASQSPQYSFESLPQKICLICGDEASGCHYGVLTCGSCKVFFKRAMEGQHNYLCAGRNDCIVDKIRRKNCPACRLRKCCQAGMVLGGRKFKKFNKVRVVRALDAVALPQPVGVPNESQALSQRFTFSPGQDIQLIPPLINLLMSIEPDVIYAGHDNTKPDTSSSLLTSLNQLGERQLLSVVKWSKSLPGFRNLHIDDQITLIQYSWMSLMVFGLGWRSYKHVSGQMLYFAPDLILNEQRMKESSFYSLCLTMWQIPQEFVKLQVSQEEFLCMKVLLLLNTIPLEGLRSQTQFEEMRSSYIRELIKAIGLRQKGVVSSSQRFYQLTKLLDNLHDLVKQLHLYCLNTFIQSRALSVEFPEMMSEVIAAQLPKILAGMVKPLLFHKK
Sequence of Androgen receptor (Homo sapiens) (P10275 whole entry, looked up): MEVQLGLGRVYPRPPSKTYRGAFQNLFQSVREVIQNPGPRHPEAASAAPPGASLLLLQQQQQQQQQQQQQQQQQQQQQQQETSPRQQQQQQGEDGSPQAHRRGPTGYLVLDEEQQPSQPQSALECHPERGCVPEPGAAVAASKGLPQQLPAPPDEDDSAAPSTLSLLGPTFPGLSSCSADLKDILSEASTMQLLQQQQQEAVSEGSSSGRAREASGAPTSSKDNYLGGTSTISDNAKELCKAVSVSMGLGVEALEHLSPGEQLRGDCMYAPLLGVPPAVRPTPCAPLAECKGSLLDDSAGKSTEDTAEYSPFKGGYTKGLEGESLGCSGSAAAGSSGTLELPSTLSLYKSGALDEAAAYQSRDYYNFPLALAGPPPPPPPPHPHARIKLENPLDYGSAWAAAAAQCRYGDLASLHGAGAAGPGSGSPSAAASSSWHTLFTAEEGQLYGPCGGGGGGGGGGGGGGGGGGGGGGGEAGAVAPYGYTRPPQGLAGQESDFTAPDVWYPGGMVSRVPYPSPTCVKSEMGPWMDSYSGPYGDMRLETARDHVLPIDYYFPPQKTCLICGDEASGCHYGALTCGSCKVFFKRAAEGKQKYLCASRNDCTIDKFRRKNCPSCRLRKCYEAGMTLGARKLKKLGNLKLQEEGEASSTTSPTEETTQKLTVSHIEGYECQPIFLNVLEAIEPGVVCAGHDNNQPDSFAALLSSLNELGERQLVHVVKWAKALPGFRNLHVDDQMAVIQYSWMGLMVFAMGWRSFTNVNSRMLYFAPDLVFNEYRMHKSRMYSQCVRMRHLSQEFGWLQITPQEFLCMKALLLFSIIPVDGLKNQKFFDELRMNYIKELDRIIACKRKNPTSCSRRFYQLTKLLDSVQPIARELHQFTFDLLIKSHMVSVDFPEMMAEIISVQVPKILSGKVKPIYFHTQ
Sequence of Thyrotropin-releasing hormone receptor (Homo sapiens) (P34981 whole entry, looked up): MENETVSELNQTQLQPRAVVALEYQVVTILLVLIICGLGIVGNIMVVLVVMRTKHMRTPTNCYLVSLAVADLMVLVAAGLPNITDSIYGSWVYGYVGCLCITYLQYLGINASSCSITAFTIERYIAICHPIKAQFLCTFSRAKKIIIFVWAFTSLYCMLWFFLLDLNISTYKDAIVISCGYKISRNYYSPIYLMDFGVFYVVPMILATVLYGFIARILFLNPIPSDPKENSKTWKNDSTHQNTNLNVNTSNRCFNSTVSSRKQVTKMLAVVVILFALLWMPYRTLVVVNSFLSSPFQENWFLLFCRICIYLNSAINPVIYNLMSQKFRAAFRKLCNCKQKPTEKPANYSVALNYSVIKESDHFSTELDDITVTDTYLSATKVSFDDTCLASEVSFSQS
Sequence of Thyrotropin receptor (Homo sapiens) (P16473 whole entry, looked up): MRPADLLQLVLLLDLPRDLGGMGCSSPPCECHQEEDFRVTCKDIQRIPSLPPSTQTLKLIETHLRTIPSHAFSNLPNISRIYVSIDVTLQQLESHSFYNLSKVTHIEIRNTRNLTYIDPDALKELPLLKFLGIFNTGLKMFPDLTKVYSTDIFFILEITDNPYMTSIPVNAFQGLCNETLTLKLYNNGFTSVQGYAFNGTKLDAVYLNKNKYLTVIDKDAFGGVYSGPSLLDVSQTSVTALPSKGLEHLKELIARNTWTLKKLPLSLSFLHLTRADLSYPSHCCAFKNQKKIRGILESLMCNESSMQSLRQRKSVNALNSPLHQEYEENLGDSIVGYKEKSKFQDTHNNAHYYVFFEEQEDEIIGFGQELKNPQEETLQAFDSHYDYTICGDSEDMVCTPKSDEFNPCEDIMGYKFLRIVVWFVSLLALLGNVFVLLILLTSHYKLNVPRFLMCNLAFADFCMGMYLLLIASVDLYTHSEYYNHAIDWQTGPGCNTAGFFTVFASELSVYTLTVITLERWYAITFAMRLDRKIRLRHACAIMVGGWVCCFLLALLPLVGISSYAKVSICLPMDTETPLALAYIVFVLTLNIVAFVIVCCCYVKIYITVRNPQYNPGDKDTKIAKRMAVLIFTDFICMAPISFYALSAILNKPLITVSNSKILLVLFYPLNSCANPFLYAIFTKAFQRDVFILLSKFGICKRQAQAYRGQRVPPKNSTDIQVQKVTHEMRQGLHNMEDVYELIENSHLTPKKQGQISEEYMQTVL

Take `O=C(CCl)c1ccc(Cl)cc1Cl`: the Potency entry in assay [1], in assay [5], in [8], in assay [9], in [10] and in assay [11] was “inactive” throughout. In addition, the Potency result in [12], in assay [13], in assay [14] and in assay [16] was “inactive” in each case. Moreover, the Potency is 5.96 µM (active) in assay [2]; “inactive and 29.8 µM (active)” in [3]; 38.4 µM (active) and 18.8 µM (active) in assay [4]; 23.7 µM (active) in assay [7]. For the same compound, the compound was called inactive in [6] and in assay [15].
As for `COP(=S)(OC)Oc1ccc([N+](=O)[O-])cc1Cl`, the Potency entry in [1], in assay [2], in [4], in [5], in [17] and in assay [18] was “inactive” throughout. In addition, the Potency entry in assay [7], in assay [9], in assay [10], in assay [12], in assay [13] and in assay [14] was “inactive” throughout. For the same compound, the Potency result in assay [16] was “inactive”. Moreover, the Potency in assay [3] and in assay [8] was 48.6 µM (active) in each case. Further, the compound was classed as inactive in assay [6] and in assay [15].
For the compound `CC(=O)c1cc2c(cc1C)C(C)(C)C(C)CC2(C)C` (configuration not stated), the Potency entry in assay [1], in assay [2], in assay [19], in [3], in [17] and in assay [8] was “inactive” each time. Also, the Potency entry in assay [9], in assay [11], in assay [13], in [14] and in assay [16] was “inactive” in each case. Also, the Potency in assay [4] was 61.1 µM (active). Besides, the result in assay [6] and in assay [15] was inactive.
As for `Sc1ccccc1Cl`, the Potency result in assay [1], in [2], in assay [3], in assay [4], in assay [5] and in assay [17] was “inactive” throughout. Also, the Potency entry in assay [18], in assay [7], in assay [8], in assay [9], in assay [10] and in assay [11] was “inactive” each time. Further, the Potency entry in [12], in assay [13], in [14] and in assay [16] was “inactive” in each case. Also, the compound was called inactive in [6] and in [15].
Regarding `NS(=O)(=O)C(F)(F)C(F)(F)C(F)(F)C(F)(F)C(F)(F)C(F)(F)C(F)(F)C(F)(F)F`, the Potency result in [1], in assay [2], in [19], in assay [3], in assay [5] and in assay [18] was “inactive” throughout. Besides, the Potency entry in assay [7], in [8], in assay [12], in assay [13], in [14] and in assay [16] was “inactive” in each case. The Potency was 68.6 µM (active) in [4] and 9.69 µM (active) in assay [11]. Besides, the outcome in assay [6] and in assay [15] was inactive.
For the compound `C[C@]12CC[C@H]3[C@@H](CCC4=CC(=O)CC[C@@H]43)[C@@H]1CC[C@@H]2OC(=O)CCC1CCCCC1`, the Potency entry in assay [1], in assay [2], in [3], in assay [4], in assay [17] and in [8] was “inactive” each time. Besides, the Potency result in assay [10], in assay [11], in assay [13], in assay [14] and in assay [16] was “inactive” each time. Besides, the values for the Potency in assay [19], in assay [5] and in [18] were 1.19 µM (active), 0.0422 µM (active) and 1.68 µM (active), respectively. Besides, the call in assay [15] was inactive.
For `C=CCN1CC[C@]23c4c5ccc(O)c4O[C@H]2C(=O)CC[C@@]3(O)[C@H]1C5`, the Potency result in [1], in assay [2], in [19], in [3], in [4] and in [17] was “inactive” in each case. For the same compound, the Potency result in assay [7], in assay [8], in [9], in assay [10], in [11] and in assay [12] was “inactive” each time. The Potency entry in assay [13] and in [14] was “inactive” throughout. Moreover, the compound was classed as inactive in assay [6] and in assay [15].

These data come from PubChem BioAssay (Tox21).
